Inconclusive results are not listed. Entries that show only a call come without a potency. Activity calls are given as the source filed them. The call rests on the fitted dose curve; in most records, active means well fitted curve in the direction sought with a large enough effect; inconclusive means small, poorly fitted or top-dose-only effect, or another doubt; inactive means no such curve, though single readings can be large; an effect the other way counts as inactive or inconclusive.

Chain of Glucagon-like peptide 1 receptor (Homo sapiens) (P43220 whole entry, looked up): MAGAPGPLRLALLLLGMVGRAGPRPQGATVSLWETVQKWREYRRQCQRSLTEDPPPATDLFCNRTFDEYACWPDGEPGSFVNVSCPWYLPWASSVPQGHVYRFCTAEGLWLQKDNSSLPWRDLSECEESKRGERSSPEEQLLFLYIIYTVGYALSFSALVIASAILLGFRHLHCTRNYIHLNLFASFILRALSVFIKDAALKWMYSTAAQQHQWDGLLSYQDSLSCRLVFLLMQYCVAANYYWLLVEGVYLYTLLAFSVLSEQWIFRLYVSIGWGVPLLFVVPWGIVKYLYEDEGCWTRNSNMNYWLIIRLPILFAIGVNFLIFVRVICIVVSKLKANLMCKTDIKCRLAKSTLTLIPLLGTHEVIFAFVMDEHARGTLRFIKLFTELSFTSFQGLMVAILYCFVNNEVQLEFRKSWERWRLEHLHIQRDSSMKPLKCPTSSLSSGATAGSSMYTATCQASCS

One assay addresses Glucagon-like peptide 1 receptor (Homo sapiens) (UniProt P43220). Description: qHTS of GLP-1 Receptor Agonists: LOPAC Validation (AID 624148).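 Further: higher luminescence signal means agonism.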 Particulars: GLP-1R agonist cell assay; series mostly up to 46.1 µM. The gist of the method: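 HEK293 cells stably co-expressing a cAMP-responsive luciferase reporter and a hypersensitive GLP-1R were plated 12 h at 37 °C and exposed to compounds for 4-6 hr at 37 °C, 5% CO2. Luminescence was read 12 min after adding detection reagent.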
On the technique in general: qHTS replaces the single test concentration by a dilution series.
Turning to `N=c1ccn2c(n1)O[C@H]1[C@H](O)[C@@H](CO)O[C@H]12`, the molecule was called inactive.

Consider `CCC1C(=O)OCC1Cc1cncn1C` (stereo not given), for which the molecule was called inactive.

Take `C=CC(N)CCC(=O)O` (stereo not given): the call was inactive.

Turning to `COc1ccc(/C=C/C(=O)Nc2ccccc2C(=O)O)cc1OC`, the molecule was classed as inactive.

System in the next assay: not listed separately
The experiment in a line: qHTS of Nrf2 Activators: LOPAC Validation (AID 624149). Particulars: Nrf2/ARE reporter cell assay; series mostly up to 46.1 µM. An outline of the steps:
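AREc32_Fluc cells, 1000/well, OPTI-MEM + 5% FBS, o/n 37 deg C 5% CO2; compound pin-transfer, 24 hr 37 deg C; Steady-Glo 30 min RT, luminescence read.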
For `N=c1ccn2c(n1)O[C@H]1[C@H](O)[C@@H](CO)O[C@H]12`, the outcome was inactive.

As for `Cc1ccccc1CNc1ncnc2c1ncn2C1OC(CO)C(O)C1O` (stereo not given), the call was inactive.

With `CCC1C(=O)OCC1Cc1cncn1C` (stereo not given), the molecule was classed as inactive.

With `C=CC(N)CCC(=O)O` (stereo not given), the molecule was classed as inactive.

Take `CC(N)C(=O)OC(C)(C)Cc1ccc(Cl)cc1` (stereo not given): the outcome was inactive.

As to `COc1ccc(/C=C/C(=O)Nc2ccccc2C(=O)O)cc1OC`, the result was inactive.

System in the next assay: not listed separately
The experiment in a line: HTS Assay for Allosteric Antagonists of the Human D2 Dopamine Receptor: Hit Validation in HTRF (AID 624455). The settings on record: Cells stably expressing D1 dopamine receptor, inhibition mode; series mostly up to 46.1 µM. The gist of the method:
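HTRF read-out; cells stably expressing D1 receptor; hits scored for inhibition of D1-mediated response. Primary screen: calcium flux, force-coupled inducible Hek293 Trex D2 line, antagonism vs EC80 dopamine.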
A general note: Time-resolved FRET reads energy transfer from a long-lived donor to a nearby acceptor.
With `N=c1ccn2c(n1)O[C@H]1[C@H](O)[C@@H](CO)O[C@H]12`, the Potency result is “inactive”.

In the case of `Cc1ccccc1CNc1ncnc2c1ncn2C1OC(CO)C(O)C1O` (stereo not given), the Potency entry is “inactive”.

On to `CCC1C(=O)OCC1Cc1cncn1C` (stereo not given), for which the Potency result was “inactive”.

Regarding `C=CC(N)CCC(=O)O` (stereo not given), the Potency entry was “inactive”.

For the molecule `CC(N)C(=O)OC(C)(C)Cc1ccc(Cl)cc1` (stereo not given), the Potency result was “inactive”.

Source of the values: PubChem BioAssay (NCATS).
